# Screens deposited in PubChem BioAssay by SRMLSC.
# The list is not random: actives were taken first. Their share in the collection is about 6.8%.
# NADH enzymes = inhibitors of PK/LDH coupling enzymes, profiling panel, artefact control, biochemical, MLSMR library; IC50, µM (titrated, usually from 10 µM); 0.02% of 65,000 active; coupled PK/LDH NADH assays, four targets;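 active means single-dose screening hits from any of four coupled enzyme assays that gave an IC50 when retested across doses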;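 further: the DPM-DC format reads NADH fluorescence rather than 340 nm absorbance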
# Spn MK inh = S. pneumoniae MK inhibitors, primary screen, biochemical, PK/LDH-coupled NADH absorbance; mevalonate kinase [Streptococcus pneumoniae D39]; 0.48% of 65,000 active; purified MK, PK/LDH-coupled NADH absorbance 340 nm; inhibition, % at 10 µM;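 active means ranked among the strongest by inhibition in the single 10 µM screen, a fixed top-ranked set picked for dose follow-up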
# Spn DPM-DC inh = S. pneumoniae DPM-DC inhibitors, primary screen, biochemical, PK/LDH-coupled NADH fluorescence; diphosphomevalonate decarboxylase (Streptococcus pneumoniae D39); purified DPM-DC; calls only at 10 µM; 0.49% of 65,000 active; AID 556, 2006;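 active means the 320 compounds with the highest percent inhibition in the single-dose primary screen, excluding strongly autofluorescent ones, cut at about 32% in these data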;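 further: kinetic rate of NADH fluorescence loss reporting ADP formed by the decarboxylase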
# Abs 340nm = compound light absorbance at 340 nm, profiling panel, artefact control, biochemical, MLSMR library, data from PS, PMK, MK assays; fold change at 10 µM; compound absorbance at 340 nm, fold over control; 65,000 tested, under 10 active;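 active means at 10 µM dose, initial 340 nm absorbance at least 2 fold that of control wells; inactive means change under 2 fold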;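 further: initial absorbance extrapolated from kinetic A340 decline of NADH oxidation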
# Fluor 339 460 = intrinsic fluorescence of library compounds, ex339/em460 – biochemical, MLSMR library, data from DPM-DC assay, artefact control, profiling panel; compound autofluorescence, ex339/em460 nm, NADH buffer; active compounds read high; 1 = no-compound wells, NADH background; fluorescence fold increase at 10 µM; 5.5% of 65,000 active; AID 709, 2007;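 active means at 10 µM, mean starting fluorescence two-fold or more over control wells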;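 further: signal is the first read of a kinetic run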
# Spn PMK inh = S. pneumoniae PMK inhibitors, primary screen, biochemical, mevalonate pathway, pilot trial included; inhibition, % at 10 µM; phosphomevalonate kinase (Streptococcus pneumoniae D39); 0.49% of 65,000 active; purified PMK, PK/LDH-coupled NADH absorbance 340 nm;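 active means top-ranked compounds by inhibition in the single 10 µM screen, taking a fixed number of the strongest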
# Hits are given with their value; – = inactive; · = no result shown; + = active, no number.
SMILES,NADH enzymes,Spn MK inh,Spn DPM-DC inh,Abs 340nm,Fluor 339 460,Spn PMK inh
COc1cccc(C(CC(=O)NCc2ccco2)NS(=O)(=O)c2ccc(C)cc2)c1OC (centres undefined),–,–,–,–,–,–
Cc1csc(NC(=O)c2ccccc2O)n1,–,–,·,–,3.9,–
O=C(c1cnn2c(C(F)(F)F)cc(-c3ccc4c(c3)OCO4)nc12)N1CCCCC1,–,–,–,–,–,–
CCn1c(C(=O)Nc2ccsc2C(=O)OC)cc2sc(Cl)cc21,–,–,·,–,2.15,–
CCC1Cc2c(nc3c4c(nc(N5CCOCC5)c(C#N)c24)NC(C)=N3)O1 (centres undefined),–,–,·,–,3.33,–
CCCc1c(C)c2ccc(OCC(C)=O)cc2oc1=O,–,–,·,–,5.1,–
N#Cc1nc(Cc2ccccc2)oc1N1CCC(C(N)=O)CC1,–,–,–,–,–,–
COc1ccc(-c2nc(C#N)c(NCc3ccc(C)cc3)o2)cc1OC,–,–,·,–,2.11,–
CCOC(=O)c1c(N)sc2c1CCS(=O)(=O)C2,–,–,–,–,–,–
CCCc1cc(C(=O)Nc2sc(C)c(C)c2C(=O)OCC)no1,–,–,·,–,2.4,–
O=C(O)c1cc(-c2ccccc2)nc2ccccc12,–,–,–,–,–,–
COCCN1C=C(C(=O)OC)C(c2ccc3c(c2)OCO3)C(C(=O)OC)=C1,–,–,·,–,2.1,–
CN(C)CCNc1oc(-c2ccccc2F)nc1C#N,–,–,·,–,2.5,–
COC(=O)c1ccc(C(=O)OC)c(NC(=O)CCC(=O)O)c1,–,–,·,–,2.1,–
COc1ccc(-n2c(SCC(N)=O)nc3sc4c(c3c2=O)CCN(C)C4)cc1,–,–,–,–,–,–
CCc1noc(C)c1C(=O)NCCc1ccc(OC)c(OC)c1,–,–,–,–,–,–
COCCn1cc(C(=O)N2CCC(C)CC2)c2c3ccccc3n(C)c2c1=O,–,–,·,–,4.8,–
COc1cccc(C(=O)N(Cc2cc3cc(C)ccc3[nH]c2=O)CC2CCCO2)c1 (centres undefined),–,–,–,–,–,–
CCCCc1cc(=O)oc2cc(OCC(=O)N(CC)CC)c(Cl)cc12,–,–,–,–,–,–
COc1cccc(CC(=O)Nc2nccs2)c1,–,–,–,–,–,–
O=C(NC1CCCCC1)c1cc2nc(-c3ccco3)cc(C(F)(F)F)n2n1,–,–,·,–,2.9,–
Cc1cccc(OCc2nc(C#N)c(NCCN(C)C)o2)c1,–,–,–,–,–,–
O=C(c1cc2c(=O)oc3ccccc3c2s1)N1CCOCC1,–,–,–,–,–,–
CCOC(=O)c1cccc(NC(=O)c2cc3sccc3n2C)c1,–,–,–,–,–,–
Cc1cc(C)nc(SCC(=O)NCc2ccco2)n1,–,–,–,–,–,–
SMILES,NADH enzymes,Spn MK inh,Spn DPM-DC inh,Abs 340nm,Fluor 339 460,Spn PMK inh
COc1ccc(NC(=O)N(C2CCCCC2)C(C)c2ccco2)c(OC)c1 (centres undefined),–,–,–,–,–,26
CN1CC(=O)NC1=NC(=O)c1cc(F)c(F)cc1Cl,–,–,–,–,–,–
CCOC(=O)CC(=O)CSc1ccc2nnc(-c3ccc(C)cc3)n2n1,–,–,+,–,–,–
CCOc1ccc(-n2c(=O)c3c(C)c(C)sc3n(CC(=O)NCc3ccco3)c2=O)cc1,–,–,–,–,–,–
COc1ccc(C2Nc3ccccc3C(=O)N2Cc2ccco2)cc1COc1ccc(NC(C)=O)cc1 (centres undefined),–,–,·,–,3.8,–
COc1ccc2cnn(-c3ccccc3C)c(=O)c2c1OC,–,–,–,–,–,–
Cc1ccc(NC(=O)C2(N(CC(C)C)C(=O)Cn3nnnc3N)CCCCC2)cc1,–,–,–,–,–,–
O=C(Nc1cccc(NC(=O)c2ccc(Br)o2)n1)c1ccc(Br)o1,–,–,–,–,–,–
CCOc1ccc(-c2nc(C#N)c(NCc3ccc4c(c3)OCO4)o2)cc1,–,–,–,–,–,–
O=c1oc2ccccc2n1CCn1c2ccccc2c2nc3ccccc3nc21,–,–,–,–,–,9.0
CN(C)CCNc1nc(-c2ccco2)c2c(c1C#N)CC(C)(C)OC2,–,–,·,–,2.2,–
O=C(O)CCCC(=O)N1CCN(c2nc(-c3ccccc3)c3ccccc3n2)CC1,–,–,·,–,2.1,–
C=CCn1c(NC(=O)c2ccc(Br)o2)c(C(=O)OCC)sc1=S,–,–,–,–,–,–
CCOC(=O)CSc1nnc(N)s1,–,–,–,–,–,–
O=C(c1cc2ccccc2o1)c1cccs1,–,–,–,–,–,–
Cc1cc(=O)[nH]c2ccccc12,–,–,+,–,–,–
CC(=O)N(Cc1ccco1)C1(C(=O)NC2CCCCC2)CCCCC1,–,–,–,–,–,–
CN(CCc1ccccn1)Cc1ccc(Cl)cc1Cl,–,44,–,–,–,–
COc1ccc(-n2ncc3c(N4CCC(C(N)=O)CC4)ncnc32)cc1,–,–,–,–,–,–
COC(=O)CNC(=O)COC(=O)c1cc(Cl)cc(Cl)c1N,–,–,·,–,3.37,–
O=C(c1ccco1)N1CCN(c2ncnc3c(-c4ccccc4)nsc23)CC1,–,–,–,–,–,–
COc1ccc2c(c1)OCC1=C2CCC2(C)C(=O)CC=C12 (centres undefined),–,–,·,–,3.6,–
CCN(CC)C(=O)CN1CCN(c2ccccc2F)CC1,–,68.0,–,–,–,–
CCOC(=O)c1ccc(NC(=O)c2ccc3c(c2)OCO3)cc1,–,–,–,–,–,–
COC(=O)c1c(NC(=O)c2ccc(Br)s2)sc2c1CCC2,–,–,–,–,–,–
COc1ccc(-c2cc(C(F)(F)F)nc(N3CCN(c4ccccc4)CC3)n2)cc1OC,–,–,–,–,–,–
